# PubChem BioAssay
# “And” between values parts separate entries of the source, which are not always exact repeats. Equal entries are not always repeated. The source made the active and inactive calls. Unless noted, no rule for the calls is given here.
# Columns and labels:
# [1] = compound effects on lung adenocarcinoma cell viability – A549, calcein-AM fluorescence, 48 h, basal, profiling panel (AID 1162); conditions: higher = more signal; also: test concentration not given here
# [2] = compound effects on differentiated 3T3-L1 adipocyte viability – cell-based, 3T3-L1 adipocytes, calcein-AM fluorescence, 48 h, basal, profiling panel (AID 1163); conditions: 3T3-L1 adipocytes viability, higher = more signal; also: test concentration not given here
# [3] = compound effects on hepatocellular carcinoma cell viability – HepG2, calcein-AM fluorescence, 48 h, basal, profiling panel (AID 1164); conditions: higher = more signal; also: test concentration not given here
# [4] = compound effects on multiple myeloma cell viability – MM1S, calcein-AM fluorescence, 48 h, basal, profiling panel (AID 1165); conditions: higher = more signal; also: test concentration not given here
# [5] = calcein-AM signal in unstimulated myeloma cells – cell-based, calcein-AM fluorescence, 48 h, PK04 Diversity Set, profiling panel (AID 1166); conditions: RPMI8226 myeloma viability, higher = more signal;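 also: cells grown under basal conditions without added stimulus; test concentration not given here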
# [6] = JC-1 mitochondrial signal, unstimulated HepG2 cells – cell-based, JC-1 fluorescence, 24 h, 100 nL compound, profiling panel (AID 1167); conditions: HepG2 mitochondrial potential, higher = more signal; also: test concentration not given here
# [7] = JC-1 mitochondrial signal, unstimulated adipocytes – cell-based, JC-1 fluorescence, 3T3-L1 adipocytes, 24 h, 100 nL compound, profiling panel (AID 1168); conditions: JC-1 mitochondrial fluorescence, higher = more signal, called active from +8 up or from −8 down; also: test concentration not given here
# [8] = JC-1 mitochondrial signal, unstimulated myeloma cells – cell-based, JC-1 fluorescence, RPMI8226, 24 h, 100 nL compound, profiling panel (AID 1169); conditions: JC-1 mitochondrial potential fluorescence, higher = more signal; also: test concentration not given here
# [9] = JC-1 mitochondrial signal, unstimulated MM1S myeloma – cell-based, JC-1 fluorescence, 24 h, 100 nL compound, profiling panel (AID 1170); conditions: MM1S mitochondrial potential, higher = more signal; also: test concentration not given here
# [10] = resazurin metabolic signal in A549 cells – cell-based, resazurin fluorescence, 24 h, PK04 Diversity Set, profiling panel (AID 1171); conditions: A549 viability, higher = more signal, called active from +8 up or from −8 down; also: test concentration not given here
# [11] = resazurin metabolic signal in HepG2 cells – cell-based, resazurin fluorescence, 24 h, PK04 Diversity Set, profiling panel (AID 1172); conditions: HepG2 viability, higher = more signal; also: test concentration not given here
# [12] = budding yeast growth changes without added modifier – OD600, strain BY4716, 24 h, basal condition, primary screen (AID 1173); conditions: S. cerevisiae BY4716 growth, OD600, 24 h; higher = more signal, called active from +8 up or from −8 down
# [13] = viability profiling in MM1S myeloma cells – cell-based, resazurin fluorescence, basal, 24 h, PK04 Diversity Set, profiling panel (AID 1174); conditions: higher = more signal, called active from +8 up or from −8 down; also: test concentration not given here
# [14] = target: Dihydroorotate dehydrogenase (quinone), mitochondrial (Plasmodium falciparum (isolate 3D7)) (UniProt Q08210); assay: inhibition of P. falciparum DHODH – biochemical, C-terminal His tag, absorbance 600 nm, primary screen (AID 1175); conditions: PfDHODH enzyme, DCIP absorbance 600 nm; higher = more signal, called active from +8 up or from −8 down;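 also: recombinant parasite enzyme with a five histidine tag at its C terminus; test concentration not given here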
# Sequence of Dihydroorotate dehydrogenase (quinone), mitochondrial (Plasmodium falciparum (isolate 3D7)) (Q08210 whole entry, looked up): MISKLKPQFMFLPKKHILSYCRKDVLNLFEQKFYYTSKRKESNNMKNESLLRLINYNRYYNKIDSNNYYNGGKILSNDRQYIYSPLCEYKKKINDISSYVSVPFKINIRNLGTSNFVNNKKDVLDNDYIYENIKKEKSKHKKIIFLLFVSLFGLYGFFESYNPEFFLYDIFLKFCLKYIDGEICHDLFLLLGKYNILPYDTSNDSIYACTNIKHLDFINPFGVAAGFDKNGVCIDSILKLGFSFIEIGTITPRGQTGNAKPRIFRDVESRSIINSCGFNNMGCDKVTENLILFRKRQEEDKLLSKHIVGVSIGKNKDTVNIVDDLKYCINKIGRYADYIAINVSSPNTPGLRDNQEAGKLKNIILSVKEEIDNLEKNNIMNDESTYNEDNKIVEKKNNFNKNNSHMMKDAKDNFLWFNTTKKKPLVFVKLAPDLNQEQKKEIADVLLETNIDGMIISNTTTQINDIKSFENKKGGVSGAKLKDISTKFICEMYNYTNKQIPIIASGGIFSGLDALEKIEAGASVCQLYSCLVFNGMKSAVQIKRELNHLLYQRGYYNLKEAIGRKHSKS
# [15] = inhibition of PAO1 biofilm formation – strain PAO1, LB-PBS medium, absorbance 600 nm, primary screen (AID 1176); also: test concentration not given here; conditions: P. aeruginosa PAO1 growth/biofilm, A600, 12 h; higher = more signal
# [16] = growth modulation of vineyard yeast isolate – strain RM11-1a, OD600, basal, 24 h, primary screen (AID 1177);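 also: cultures grown under basal conditions with no added stressor; test concentration not given here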; conditions: S. cerevisiae RM11-1a growth, OD600, 24 h; higher = more signal, called active from +8 up or from −8 down
# [17] = growth of efflux-deficient E. coli DRC39 – strain DRC39, OD650, 24 h, E. coli filamentation inducers, primary screen (AID 1178);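 also: growth measured as culture turbidity by optical density at 650 nm; test concentration not given here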; conditions: E. coli DRC39 acrAB, higher = more signal, called active from +8 up or from −8 down
# [18] = growth of efflux-deficient E. coli DRC39 – strain DRC39, OD650, 48 h, E. coli filamentation inducers, primary screen (AID 1179);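 also: screen aims at cell division blockers that make cells filament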; conditions: E. coli DRC39 delta-acrAB growth, higher = more signal, called active from +8 up or from −8 down
# [19] = viability profiling in RPMI8226 myeloma cells – cell-based, resazurin fluorescence, basal, 24 h, PK04 Diversity Set, profiling panel (AID 1180); conditions: higher = more signal;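 also: RPMI8826 multiple myeloma cell line at 5000 cells per well; test concentration not given here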
# [20] = target: E3 ubiquitin-protein ligase XIAP (Homo sapiens) (UniProt P98170); assay: small molecules binding XIAP protein – biophysical, small-molecule microarray, fluorescence 635 nm, primary screen (AID 1181); conditions: higher = more signal;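 also: score merges 667 nm emission and signal to noise over triplicate slides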
# Sequence of E3 ubiquitin-protein ligase XIAP (Homo sapiens) (P98170 whole entry, looked up): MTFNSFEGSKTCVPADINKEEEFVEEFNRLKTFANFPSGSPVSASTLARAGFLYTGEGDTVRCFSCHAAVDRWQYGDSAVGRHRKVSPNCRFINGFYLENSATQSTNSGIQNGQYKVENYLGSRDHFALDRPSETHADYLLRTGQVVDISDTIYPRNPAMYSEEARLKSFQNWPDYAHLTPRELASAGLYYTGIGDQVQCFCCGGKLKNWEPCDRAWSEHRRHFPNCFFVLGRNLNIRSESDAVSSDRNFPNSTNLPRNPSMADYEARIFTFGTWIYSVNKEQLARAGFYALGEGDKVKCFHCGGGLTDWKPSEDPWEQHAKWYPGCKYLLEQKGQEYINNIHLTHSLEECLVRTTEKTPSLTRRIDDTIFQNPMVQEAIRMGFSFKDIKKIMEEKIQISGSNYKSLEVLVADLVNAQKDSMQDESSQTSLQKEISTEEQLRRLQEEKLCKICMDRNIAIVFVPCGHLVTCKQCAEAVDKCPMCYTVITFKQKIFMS
SMILES,z-score [1],z-score [2],z-score [3],z-score [4],z-score [5],z-score [6],z-score [7],z-score [8],z-score [9],z-score [10],z-score [11],z-score [12],z-score [13],composite z-score [14],z-score [15],z-score [16],z-score [17],z-score [18],z-score [19],composite z-score [20]
C[C@@H]1CC[C@@H](C(=O)O)N[C@H]1c1ccc(-c2ccco2)cc1,1.11,-0.396,0.229,0.617,0.404,1.49,0.309 (inactive),-0.636,0.496,0.115 (inactive),0.443,-0.319 (inactive),0.603 (inactive),0.268 (inactive),-0.151 (inactive),-0.0212 (inactive),0.127 (inactive),-0.551 (inactive),0.285,0.012
CCCNC(=O)OC[C@H]1O[C@H](CCON=C(C)CCC(=O)OC[C@H]2O[C@H](C#Cc3ccccc3)C=C[C@@H]2Oc2ccc(C)cc2)C=C[C@@H]1Oc1ccc(OC)cc1,-0.284,-0.182,-0.433,-0.321,0.0363,1.38,-1.31 (inactive),0.15,-0.435,0.835 (inactive),0.462,0.889 (inactive),-0.0269 (inactive),-0.754 (inactive),-0.066 (inactive),0.432 (inactive),0.715 (inactive),0.565 (inactive),0.75,0.0408
C[C@@H]1CN2[C@@H](CC[C@@H](C)[C@@H]2c2ccc(Br)cc2)C(=O)O1,-0.133 and 0.551,0.706 and 0.0322,-0.163 and 0.959,0.248 and 0.391,-0.0928 and 0.767,0.446 and 0.56,-0.0606 (inactive) and 0.229 (inactive),0.05 and 0.203,1.26 and -0.901,0.131 (inactive) and -1.45 (inactive),0.0519 and -0.598,0.214 (inactive) and -2.02 (inactive),0.475 (inactive) and -0.181 (inactive),0.694 (inactive) and -1.1 (inactive),-0.188 (inactive) and 0.417 (inactive),0.999 (inactive) and -1.13 (inactive),0.322 (inactive) and 0.819 (inactive),-1.32 (inactive) and -0.313 (inactive),0.967 and -0.0883,0.118 and 0.166
C=CCN1C(=O)[C@]2(O[C@H](CCn3cc(CCO)nn3)[C@@H]([Si](C)(C)c3ccc(OC)cc3)[C@@H]2C)c2cc(N3C(=O)c4cccc5cccc3c45)ccc21,-3.83 and -4.13,-1.83 and -2.41,-4.65 and -4.73,-2.66 and -2.87,-4.33 and -4.37,-1.51 and 1.37,5.29 (inactive) and 4.16 (inactive),-0.877 and -0.786,-2.27 and -1.98,-6.11 (inactive),-6.38 and -6.41,1.99 (inactive) and 1.56 (inactive),-9.01 (active) and -9.12 (active),1.19 (inactive) and 1.35 (inactive),0.355 (inactive) and 1.15 (inactive),4.03 (inactive) and 3.23 (inactive),1.91 (inactive) and 1.72 (inactive),0.906 (inactive) and 0.389 (inactive),-6.26 and -6.25,-0.178 and 0.0256
CO[C@@H]1COC(=O)CC=C[C@H](C)COC(=O)[C@H](C)NC(=O)CC=C[C@H]1C,0.158,0.31,0.46,0.122,0.353,1.04,0.214 (inactive),-0.0124,0.955,0.162 (inactive),0.496,0.699 (inactive),0.859 (inactive),1.09 (inactive),-0.531 (inactive),1.25 (inactive),0.365 (inactive),-0.896 (inactive),0.74,-0.0936
O=C1C[C@]2(c3ccc([N+](=O)[O-])cc3)C(=O)N(Cc3ccccc3)c3cc(CO)ccc3[C@H]2N1C1CCCCC1,-0.8 and 0.627,0.43 and 1.53,-1.3 and 0.0974,-0.514 and -2.14,-0.684 and -2.65,-0.236 and 0.352,-0.0101 (inactive) and -0.0655 (inactive),-0.469 and -0.544,-0.152 and -0.189,0.466 (inactive) and -0.352 (inactive),0.981 and -0.766,-0.0998 (inactive) and -0.919 (inactive),0.0351 (inactive) and -0.743 (inactive),-2.77 (inactive) and 0.496 (inactive),0.599 (inactive) and 1.21 (inactive),0.029 (inactive) and -0.21 (inactive),0.512 (inactive) and 0.2 (inactive),0.566 (inactive) and -0.0186 (inactive),0.702 and -0.966,2.56 and 0.144
